Experimental data from the supplement of paper PMC11417369.
± gives the standard deviation of the averaged measurements. Over roughly 25,000 sequences, “ln(normalized median fluorescence intensity)” has its median near 7.9; the highest 2% begin near 11. The entries come from a sample that favours the highest values as a whole.

system: PfAP2-I AP2 domain 3 (GST-tagged); assay: gcPBM binding intensity (ln(normalized median fluorescence intensity)); higher = stronger DNA binding
Method in brief: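 GST-fused DNA-binding domains of P. falciparum, expressed in E. coli, were applied at about 25 μg on average for 1 h to an Agilent 4 × 180k array of primer-extended double-stranded 36-bp intergenic genomic probes and negative controls. Binding intensity is the highest Masliner-normalised natural-log median intensity across replicate spots of either probe orientation, measured with Alexa488 anti-GST antibody and a 488 nm scan.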

| Sequence | gcPBM binding intensity (ln) |
| --- | --- |
| TTTTTTTTTTTTCACGTGCACTATACATATAAGTAA | 11.1 ± 0.23 |
| TATGATGATGAATAACGTACAAAAAAATTAATCACC [XGTACX_site6794] | 8.16 ± 0.49 |
| AATTTTTTATTCTTTGCATGTCATCATATATAATAT [TGCATGCA_site549] | 8.12 ± 0.69 |
| CAAAATATTTTTATAACACACATATATATAATGTGC [CACACA_site4767] | 7.8 ± 0.52 |
| TATATATATTAGTGTGCACACTTTTTATTTTTATCC [CACACA_site8506] | 9.33 ± 0.4 |
| TTTTTTGCTAAGTGTACACAAATGTTTATTAATTTA [CACACA_site5859] | 8.42 ± 0.27 |
| ACATATTTCCAATAATGTACATACAAAATAAGAATG [XGTACX_site2659] | 7.82 ± 0.58 |
| ACATATAAATATTGTGTGCACACACATAATATATAT | 10.2 ± 0.18 |
| TATATAGATATGATAGTGCATTTTTAGAAAACATAA [GTGCAC_site9962] | 9.44 ± 0.14 |
| AGAAAAAAAAAAAAAAAAAAAAAATTGAATATATAT [TGCATGCA_negctrl_site55] | 7.67 ± 0.81 |
| TTCATAATAAAAAGGTGTACATATATATATATATAT [XGTACX_site2829] | 9.71 ± 0.2 |
| GTATATAATATTAGTGCACACACAAAAATGTACTAA [CACACA_site8112] | 11.4 ± 0.55 |
| TTAAAAGTTATGGATACACACATATAAATATAGATT [CACACA_site7175] | 7.57 ± 0.42 |
| TGTATGTATAATTGAGTGCACAGAAAAAAAAAAGAA | 11 ± 0.13 |
| ACATATATATATATATATATATATATATTACATTTA [CACACA_negctrl_site627] | 8.54 ± 0.28 |
| CAACAACAAATGAGAAGTACATAAATATTAACAATA [XGTACX_site4625] | 7.68 ± 0.4 |
| ATAAATAATTATATATGTACACATTATGAATGGATA [XGTACX_site8336] | 7.78 ± 0.4 |
| TTTTTTTTTTTTTTTGCACACTATATTTAATATAAG [CACACA_site2444] | 9.42 ± 0.21 |
| GAGAGGTATCAAAAATGTACACATATATATATGTAT [XGTACX_site5611] | 7.79 ± 0.47 |
| AAAAAAATAAGGTGCACACAAAAAAAAAAAAAAAAA [CACACA_site812] | 10.9 ± 0.71 |
| ATTATAATGGTAAAGTGTACAAATTTTTATTACACC [XGTACX_site5274] | 8.49 ± 0.092 |
| AAATTAAAGGCATAAAAGAAAATATTTAATAAAAAA [CACACA_negctrl_site1689] | 7.71 ± 0.73 |
| TTTATTTATTAATACACACACACACCCCCACAAAAT [CACACA_site240] | 9.96 ± 0.2 |

| Sequence | gcPBM binding intensity (ln) |
| --- | --- |
| GATAATGAATGATGCACACTAAAAATATTCTACAAC [CACACA_site3622] | 8.66 ± 0.16 |
| AAGGTAGAAATATGTTGTACGGTTTGGAGGAAGCAA [XGTACX_site1105] | 8.12 ± 0.49 |
| AAAATTAGATTATGCACACACACTTAAAAATAATAA [CACACA_site1975] | 9.97 ± 0.46 |
| CATAAATCAGCCATAACACACATACCTATATACATA [CACACA_site6324] | 7.75 ± 0.57 |
| ATTGTATTAAAATGCACACATATCAAGAGGAATTTT [CACACA_site283] | 9.095 ± 0.064 |
| TTTTTTTTTTTTTTGGTGCACATAGAAATTCTAAAA [GTGCAC_site9809] | 10.9 ± 0.6 |
| TATGTACACCCATATACACACCTCTATAATATATAT [CACACA_site4563] | 8.38 ± 0.18 |
| ATATATATATAATTATATAAAATATATCATATGTTA [XGTACX_negctrl_site47] | 8.76 ± 0.16 |
| TATTAACAAATTTATGTGCACTGAGGACAAATATAT | 10.96 ± 0.085 |
| CATATGATATGTTATACACACACGTATATATGAATT [CACACA_site3446] | 8.03 ± 0.21 |
| ATTTACCCTTGCCATGCACACTTTTTTATAGAAAAT [CACACA_site5857] | 8.95 ± 0.44 |
| AATATATATTTATATTGTACATATATATATATTTCT [XGTACX_site2603] | 7.55 ± 0.34 |
| TCGTGGTTTTAATAAGTGCGCAATTTAAATATTTTT | 9.31 ± 0.18 |
| AAAATATATACACAAACATGCATATAATAAATAAAT [TGCATGCA_site711] | 7.98 ± 0.83 |
| GCACAAATATATATATATATATATATATATATATAT [GTGCAC_negctrl_site661] | 9.07 ± 0.54 |
| TATATATATATATGTGCACACATAAAGATATTATTT [CACACA_site3734] | 10.18 ± 0.021 |
| ATTCAATATTTATACACACACACTTTTAATAATTAA [CACACA_site7725] | 8.05 ± 0.55 |
| TGCAATTTAATATGAGTGCATATATTGAGAAAATAC | 10.04 ± 0.035 |
| AAATAATACATTCGTACTACACATATATATTAAATA [XGTACX_site7806] | 7.84 ± 0.41 |
| GGAAAATTATCAATAGCATGCAAAATGTGAATATTA [TGCATGCA_site901] | 7.61 ± 0.7 |
| ATAATAAATTCTACGCGTACAAAACCATGAACATTA [XGTACX_site7505] | 8.02 ± 0.38 |
| TGTTTTATTTAGAAGGTGCACATTAATATTAAATAA | 11.3 ± 0.45 |
| TTACAAGTAAAAGGTACACACATTATATATACAAAT [CACACA_site8290] | 7.97 ± 0.55 |

| Sequence | gcPBM binding intensity (ln) |
| --- | --- |
| TTTTTTTTCATTTTATGTACACATAATTTAATATAT [XGTACX_site5768] | 8.16 ± 0.45 |
| AAATATAAGAAAAAGGTGCTTTTTTTTTTTTTTTTT [GTGCAC_site9700] | 9.79 |
| AAATATAAAGTGCACACACACAAAAAAAGAAAAAAA [CACACA_site6452] | 10.2 ± 0.36 |
| ATATAAGAATAAATAGTGCAAAATAAATGATTATTT | 10.7 ± 0.33 |
| ATTTATAAAATTAATGCACACATCAGCATTTATAAA [CACACA_site1025] | 11.3 ± 0.79 |
| TTACATACAATTGGTGTGCACATATATATATATATA | 10.29 ± 0.049 |
| AAACAAAAAAGTAAGAAAAGGGATGATTGGATCCAA [CACACA_negctrl_site1230] | 7.35 ± 0.78 |
| TTATATAAAGAATGTACACACAGAAATGCACCCACA [CACACA_site2282] | 11 ± 0.57 |
| AAATAACAAAAGAAGGTGCTCATAAAAATTCATACA [GTGCAC_site9864] | 8.51 ± 0.28 |
| CATATATATCGTAATGCACACATGTAATTTCATAAT [CACACA_site811] | 11 ± 0.92 |
| TTCTATTTTTTAAAAGTGCATATTATAAATATATAT | 9.63 ± 0.11 |
| TTTTTTATTTTGTGCACACACATAAAAATATATATA [CACACA_site761] | 11.2 ± 0.31 |
| ATTTTTATTCAGTTCACACACGCTTTAATATTATAT [CACACA_site3465] | 8.3 ± 0.58 |
| TATCAATATTAAAAAGTGCAAAATAAAATATAAAAT [GTGCAC_site9486] | 10.7 ± 0.23 |
| AATATAATTATATGTGGTACAGAAATAATATAAAAT [XGTACX_site2366] | 8.22 ± 0.52 |
| ATATATATATAATAAGTGCAAAAAAAAGAAAAAAAT | 10.18 ± 0.035 |
| ATATTCCTACATACAACACACGACGTTCTCATAAGA [CACACA_site231] | 8.06 ± 0.66 |
| TATACTGTCAATTCTACACACCATAGGGGGAGCATA [CACACA_site1875] | 9.22 |
| AATAAATAGATAAGCACACAAGCATATAGACATATA [CACACA_site222] | 7.72 ± 0.49 |
| TTACGCTGCTATATAGTGCACATAATATATGACCTG | 11 ± 0.24 |
| TGTGCATAATTTTGTGCACACCACGCTAATAATTTT [CACACA_site2915] | 11.4 ± 0.48 |
| AAGCATATTATAAACACACACTGTATAAAGATATAT [CACACA_site6277] | 7.66 ± 0.67 |
| AAATCGTAATATATTTGTACTTATTTGAAAAATCCA [XGTACX_site8141] | 7.76 ± 0.33 |

| Sequence | gcPBM binding intensity (ln) |
| --- | --- |
| GAAATTTGTTATTGCACACAAATTTTTCTTTTTTTA [CACACA_site2339] | 10.14 ± 0.028 |
| TAGAACAAATAAAACACACACATATATATATATATG [CACACA_site2768] | 8.06 ± 0.41 |
| AGTATAAGCATTATTGTGCACATAATTATAATTTTT | 10.6 ± 0.53 |
| TATGAAGTGCACAATACACACTAATTCTATATAAAT [CACACA_site7269] | 11 ± 0.71 |
| TTTTTTCTTTTCAAGGTGCTTTATAAGAAAAAGGGA [GTGCAC_site9858] | 11.1 ± 0.89 |
| TATATATATAAATACACACACACCGTCCGTGTTAAA [CACACA_site5623] | 8.54 ± 0.53 |
| AGCAATTTGGGGTGTACACACACCTTATTTAAATTA [CACACA_site1157] | 8.23 ± 0.22 |
| AATAAATATAGGAATACACACAATATAAATGTATTG [CACACA_site3366] | 7.5 ± 0.62 |
| TTATATGCATAAAAAGGTACACATATATAAATAAAT [XGTACX_site6894] | 8.23 ± 0.4 |
| ATTATGCACGGACACACACACACACCCCTAAAAAAT [CACACA_site5426] | 10.4 ± 0.49 |
| TGCTATATAATATGAGCACACATAAGATTTGGTGTT [CACACA_site8148] | 8.05 ± 0.6 |
| AAAATAAACTATAGTACACACTTATTATTATGAAAT [CACACA_site5488] | 7.92 ± 0.3 |
| AATTTGTAAAATAAGGTGCGTATAAAAAATTATATT [GTGCAC_site9676] | 9.71 ± 0.2 |
| AATATGTAAATATGGGTGCTTTAAAATATATTCATT [GTGCAC_site9583] | 11.1 ± 0.66 |
| TAAGTTATATGTATATGTACTTATATATATATATAT [XGTACX_site5402] | 9.16 ± 0.76 |
| ATTTTTGTTATTACATGTACCCATAATTATTATTAA [XGTACX_site3558] | 8.58 ± 0.75 |
| AAGAAGAGTTATTGTAGTACATTTTTAAATGTAATA [XGTACX_site7664] | 7.73 ± 0.34 |
| TCTTTTTTTTCTTTTTTTTTATTTAAATATCAAGTA [CACACA_negctrl_site1354] | 7.59 ± 0.34 |
| GAAATAAATATAATATATATATATATATATATATGT [TGCATGCA_negctrl_site216] | 8.25 ± 0.38 |
| TACGTCTTTTTTTTGGTGCATAATTTTTTTGTACAA | 11.2 ± 0.44 |
| TTTTATATTTTATGCACACTTATAAGAAATATGTAC [CACACA_site3040] | 10.5 ± 0.52 |
| TATCTTTTTACAATAGTGCATATGTTATCATTAATA [GTGCAC_site9489] | 9.54 ± 0.18 |
| ATATATATATATAGTGCACACTTAAGAATATAAAGA [CACACA_site4771] | 11.5 ± 0.27 |
